# Screening data as filed in PubChem BioAssay.
# Shown is part of a subset that was picked to be rich in hits.
# RmlC RmlD mix = RmlC and RmlD coupled enzyme inhibitors, primary screen, biochemical, 384-well, compound mixtures, retest. RmlC/RmlD coupled enzyme inhibition, 384-well mixture HTS. inhibition, % at 5.5 µM. actives 0.39% (n = 110,000). AID 1532, 2009; in the data active means inhibition above about 30%, passing the limit was not always enough; inconclusive means no clear call, values can overlap the other calls
# HIV RNase H inh-1 = HIV-1 RT RNase H inhibitors, primary screen, biochemical, fluorescence; actives 1.9% (n = 65,000); Gag-Pol polyprotein (Human immunodeficiency virus type 1 group M subtype B (isolate …; RT-RNase H RNA/DNA duplex cleavage; inhibition, % at 10 µM; AID 565, 2006; in the data active means inhibition above about 50%
# HIV RNase H inh-2 = HIV-1 RT RNase H inhibitors, retest, confirmation, biochemical | Recombinant RT RNase H, fluorescent RNA/DNA duplex cleavage | shares compounds with HIV RNase H inh-1 | inhibition, % at 10 µM | AID 651, 2007 | actives 39% (n = 1,000); in the data active means inhibition above about 48%; inconclusive means no clear call, values can overlap the other calls
# * marks the source's active call; other numbers are inactive results; ? = inconclusive; . = no result given.
SMILES,RmlC RmlD mix,HIV RNase H inh-1,HIV RNase H inh-2
CC(C)c1nc2sc3c(SCC(=O)NCc4ccco4)ncnc3c2c2c1CCC2,10,71*,35*
O=C(O)c1cnc2ccccc2n1,8,82*,17
CCCc1cc(C(=O)Nc2sc(C)c(C)c2C(=O)OCC)no1,-32,86*,67*
CCOc1ccc(-n2c(=O)c3c4c(sc3n(CC(=O)NCc3ccco3)c2=O)CCC4)cc1,-10,57*,87*
Cc1cc(NC(=O)CSc2nc3ccccc3s2)no1,-12,.,.
CC1=C(CO)C(=O)OC([C@@H](C)C2CC[C@H]3C4C[C@H]5O[C@]56[C@@H](O)C=CC(=O)[C@]6(C)C4CC[C@]23C)C1 (stereo not given in full),4,.,.
CC(c1c(O)c2ccccc2[nH]c1=O)C1(C)CCC(O)C(C)(C)O1 (stereo not given),-9,.,.
Cc1cc(NC(=O)Cc2cccs2)no1,.,74*,37
Cc1c(SCCO)c(=O)[nH]c2cc3c(cc12)OCO3,5,.,.
Cc1ccc(C)n1-c1sc2c(c1C#N)CCCC2,27,.,.
Cc1ccc(NC(=O)CSc2nnc(-c3ccc(S(=O)(=O)N4CCCC4)cc3)o2)cc1C,10,70*,69*
N#Cc1c(C(F)(F)F)cc(-c2ccc(Cl)cc2)[nH]c1=O,10,.,.
O=C(NC1CC1)C1=C[C@@H](c2ccc(Br)cc2)C[C@@H](OCc2ccc(CO)cc2)O1,6,.,.
O=S1(=O)C=C(Sc2nnc(-c3ccccc3)o2)c2ccccc21,.,65*,21
COc1cc(NC(=O)c2cccs2)c(C(=O)OCC(=O)NC(C)c2ccccc2)cc1OC (stereo not given),-6,.,.
O=C1CC(Sc2nnc(-c3ccccc3)o2)C(=O)N1c1ccccc1 (stereo not given),12,52*,19
Cc1ccc(-c2nnn(CC(=O)Nc3cccc4c3CCCC4)n2)o1,-7,71*,7
O=C(NCCOC(=O)C1COc2ccccc2O1)c1cccnc1 (stereo not given),15,-8,.
C[C@@H]1CC[C@]2(O[C@@H](CCO)C[C@@H](O)[C@@H]2O)O1,-20,.,.
Nc1nnc(-c2ccc(F)cc2)s1,-10,17,.
CCc1c(C)sc(NC(=O)c2cc(C)on2)c1C#N,-13,-3,.
O=C(COc1ccc(Cl)cc1)Nc1nc(-c2ccc(S(=O)(=O)N3CCOCC3)cc2)cs1,-6,.,.
COc1ccc(Nc2nc(C)cc(C)c2C(N)=O)c(OC)c1,-15,1,.
COC(=O)c1ccc(CN(c2ccc(C)cc2)S(=O)(=O)c2ccc3c(c2)OCCO3)o1,6,-19,.
CC1=C(C)NC(=S)SC1,-13,55*,5
SMILES,RmlC RmlD mix,HIV RNase H inh-1,HIV RNase H inh-2
Oc1ccc(-c2nc(-c3ccc(O)c(O)c3)cs2)cc1,-1,100*,83*
COC(=O)c1ccc2c(=O)[nH]c(CN3c4ccccc4CC3C)nc2c1 (stereo not given),-6,63*,61*
CCC(C)c1ccccc1NC(=O)COC(=O)c1ccc(C)c(NC(=O)c2ccco2)c1 (stereo not given),2,.,.
COC(=O)[C@@H]1C[C@H]1[C@@H](NC(=O)c1cc(C)on1)c1ccccc1,6,.,.
CCOC(=O)C(CC)n1nc(C)n2c(cc3sccc32)c1=O (stereo not given),-18,-37,.
COC(=O)c1ccc2c(c1)C(C)(C)C(/C=C/c1ccc(O)cc1)=[N+]2C,19,.,.
Cc1c(NC(=O)OCCNC(=O)COc2c(Cl)cccc2Cl)sc(=S)n1C,-10,.,.
CCOC(=O)c1sc(N(C)C)nc1-c1ccccc1,9,.,.
Nc1c(S(=O)(=O)c2cccc(Cl)c2)c2nc3ccccc3nc2n1/N=C/c1ccc(O)c(O)c1,-2,92*,58*
CC(C)Cn1c(SCC(=O)NC(=O)Nc2ccc3c(c2)OCCO3)nc2ccccc2c1=O,7,92*,54*
C=CCn1c(=O)c(C(=O)Nc2nnc(C)s2)c(O)c2ccccc21,.,83*,98*
CCCNC(=O)C1(CC2CC(c3ccccc3)=NO2)CCN(C(=O)CCCCCBr)CC1 (stereo not given),-32,.,.
CCCc1cc(-n2cnc3ccccc32)n2c(nc3ccccc32)c1C#N,12,.,.
COc1cccc2sc(N3CCN(c4nc5ccccc5s4)CC3)nc12,-2,71*,?
O=S(=O)(c1ccc2nc(-c3ccco3)c(-c3ccco3)nc2c1)N1CCOCC1,3,76*,26
NC(=O)c1c(N)sc2c1CCCC2,-6,35,.
Cc1nn(Cc2ccccc2)c(C)c1NC(=O)c1cc2nc(-c3ccco3)cc(C(F)(F)F)n2n1,-34,6,.
O=C(NC1CCCCC1)c1sc(=S)n2c1[nH]c(=O)c1ccccc12,12,74*,59*
COc1ccc(NS(=O)(=O)c2cccc(-c3nnc4n3CCCCC4)c2)cc1,11,-8,.
Cc1nc2sc(C(c3ccco3)N3CCc4ccccc4C3)c(O)n2n1 (stereo not given),-19,-20,.
CCOc1ccccc1N1CCN(S(=O)(=O)CC)CC1,-13,53*,0
CCOC(=O)CS(=O)(=O)c1nc(-c2ccccc2)cc(C(F)(F)F)n1,8,20,.
CCn1c(COc2ccccc2)nnc1SCC(=O)NC1CCCCC1,6,63*,26
CCCCCCn1c(SCCC)nc2c1c(=O)[nH]c(=O)n2C,5,-2,.
Cc1cc(NC(=O)CSc2nc(C(C)C)nc3sc4c(c23)CCCC4)no1,40,70*,29
SMILES,RmlC RmlD mix,HIV RNase H inh-1,HIV RNase H inh-2
CCOC(=O)N1CCC(N2C(=O)c3ccc(C(=O)NC4CCCCCC4)cc3C2=O)CC1,.,64*,47
Cc1cc(NC(=O)c2cc(-c3ccc4c(c3)OCO4)on2)n(-c2ccccc2)n1,?,55*,.
Cc1ccc(-n2ncc(C(=O)NCc3ccc4c(c3)OCO4)c2NC(=O)c2ccco2)cc1C,-16,0,.
CCOC(=O)C(C)Sc1nc2c(c(=O)[nH]c(=O)n2C)n1Cc1ccc(Cl)cc1 (stereo not given),-8,71*,24
Oc1ccc(C=Nc2ccc3ncccc3c2)c(O)c1,12,53*,43
CCCCOC(=O)c1ccc(NC(=O)c2c(N)n(C)c(=O)[nH]c2=O)cc1,7,.,.
CCOc1ccccc1N1CCN(S(=O)(=O)c2cccs2)CC1,-6,-9,.
CC1(C)CC2(CCO1)N1CC3(C)CN2CC(C)(C1)C3=O (stereo not given),-10,.,.
CN1CCN(Cc2cc(C(C)(C)C)c(O)c(C(C)(C)C)c2)CC1,-8,.,.
O=C(Nc1ccc(N2CCCCC2)c(C(=O)O)c1)c1ccco1,5,-15,.
COc1cc(C)nc(N(C)S(=O)(=O)c2ccccc2Cl)n1,-5,-20,.
COCCCn1cnc2c(c1=O)c1nc3ccccc3nc1n2-c1ccccc1,12,-3,.
Cc1cccc(-c2nnc3n2N=C(c2ccc(Br)cc2)CS3)c1,7,40,.
COC(=O)C1=C(C(=O)c2ccccc2)C(c2cccs2)n2nnnc2N1 (stereo not given),11,-1,.
Cc1csc(NC(=O)CCc2ccc(S(=O)(=O)N3CCOCC3)cc2)n1,-12,.,.
COc1ccc(C2C=C(c3ccccc3)Nc3nnnn32)cc1 (stereo not given),12,-2,.
COC(=O)C[C@H]1c2ccccc2S(=O)(=O)N1C(C)C,-8,.,.
CCCN(CCC)C(=O)c1cc(-c2ccc3c(c2)OCO3)nc2ccccc12,21,.,.
